The values below come from PubChem BioAssay (NCI).

The panel holds about 83,000 compounds, 20% with a hit somewhere; the sample as a whole holds those more often.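 Growth was measured after 48 h exposure to one concentration of compound in 96-well plates. Values under 10 count as active.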 A number with no mark means an inactive call. Calls of active or inactive are those of the source.

Holding throughout (experiment): NCI-60 one-dose screen, 48 h (100 = growth as untreated, 0 = no growth, -100 = all killed)
Holding throughout (settings): 10 µM unless noted

Assay [1] has as its system NCI-H23 lung.
Assay [2] relates to NCI-H226 lung.
For assay [3], the system named is NCI-H322M lung.
In assay [4] the test system is HOP-62 NSCLC.
Assay [5] concerns NCI-H460 lung.
In assay [6] the test system is HOP-92 NSCLC.
Assay [7] relates to NCI-H522 lung.
Assay [8] relates to A549/ATCC NSCLC.
The subject of assay [9] is 786-0 renal.
For assay [10], the system named is COLO 205 colon.
Assay [11] has as its system DU-145 prostate.
Assay [12] relates to K-562 leukemia.
For assay [13], the system named is MALME-3M melanoma.
For assay [14], the system named is MDA-MB-231 breast.
Assay [15] deals with RXF 393 renal.
Assay [16] has as its system SF-268 CNS.
The subject of assay [17] is SF-295 CNS.
For assay [18], the system named is SF-539 CNS.
Assay [19] concerns UACC-257 melanoma.
The subject of assay [20] is M14 melanoma.

For `Nc1nccc2c1ccn2-c1ccc(NC(=O)Nc2cccc(C(F)(F)F)c2)cc1`, the growth in [1] is 90%; in assay [2], 81.9%; in assay [3], 98.2%; in [4], 94.2%; in [5], 90.8%; in [6], 57.4%. The growth is 87.2% in [7]; 91.3% in [8]; 110% in assay [9]; 92.1% in assay [10]; 96.7% in assay [11]; 81.5% in [12]. Also, the growth was 99.3% in assay [13]; 72.9% in [14]; 97.8% in [15]; 96.3% in assay [16]; 78.2% in [17]; 86.1% in assay [18]. The growth in [19] is 113%; in assay [20] it was 91.5%.

As to `NC(N)=N/N=C/c1ccc([N+](=O)[O-])cc1`, the growth was 91.4% in [1]; 101% in [2]; 93.5% in assay [3]; 104% in [4]; 104% in assay [5]; 104% in assay [6]. The growth in [7] is 107%; in assay [8], 109%; in [9], 103%; in assay [10], 113%; in assay [11], 125%; in assay [12] it was 117%. The growth was 103% in [13]; 101% in assay [14]; 102% in assay [15]; 103% in [16]; 91.3% in assay [17]; 105% in assay [18]. Moreover, the results for the growth in assay [19] and in assay [20] were 102% and 105%, respectively.

For `O=C(Nc1ccc(-n2ccc3c(NC(=O)c4ccccc4)ncnc32)cc1)c1ccc(Cl)c(C(F)(F)F)c1`, the growth in [1] is 56.5%; in assay [2], 32.3%; in [3], 44.1%; in assay [4], 45.6%; in [5], -30.5% (active); in [6] it was 89.4%. In addition, the growth in assay [7] is 11.3%; in assay [8] it was -40.8% (active); in assay [9], 54.9%; in assay [10], 33.3%; in assay [11] it was 23.1%; in assay [12], 7.82% (active). Besides, the growth is 26.9% in [13]; 12.2% in assay [14]; 19% in assay [15]; 18.7% in assay [16]; 11.7% in assay [17]; 31.9% in assay [18]. Also, the values for the growth in assay [19] and in assay [20] were 46% and 9.79% (active), respectively.

For `C#C[C@@]1(O)[C@@H](CO)O[C@@H](n2cc(C(F)(F)F)c3c(N)ncnc32)[C@@H]1O`, the growth in [1] is 2.72% (active); in assay [2], -12.1% (active); in assay [3] it was 16%; in [4], 7.02% (active); in assay [5] it was 2.05% (active); in assay [6], -13.7% (active). The growth in assay [7] is -52.5% (active); in assay [8], -4.98% (active); in assay [9], 4.52% (active); in assay [10], -77.1% (active); in assay [11], 10.2%; in assay [12], 5.44% (active). Besides, the growth in assay [13] was -22% (active); in assay [14], 14%; in assay [15] it was -30.3% (active); in assay [16], 11.9%; in assay [17], 7.42% (active); in assay [18], -25.3% (active). For the same molecule, the growth in assay [19] is 21%; in assay [20] it was 9.25% (active).

Take `COc1cc(C(=O)NNC(=O)c2ccccc2C(=O)O)cc(OC)c1OC`: the growth in [1] is 15.9%; in assay [2] it was 74.6%; in assay [3], 80.7%; in assay [4], 51.6%; in assay [5] it was 11.9%; in assay [6], 55.3%. Further, the growth in assay [7] is 32.2%; in [8], 52.7%; in [9] it was 38.8%; in assay [10] it was 37.5%; in [11] it was 56.8%; in assay [12], 43.1%. Moreover, the growth is 62% in [13]; 45.2% in assay [14]; -3.15% (active) in assay [15]; 53.8% in assay [16]; 46.8% in assay [17]; 30.1% in assay [18]. Also, the growth in [19] is 69.9%; in assay [20], 51.4%.

Turning to `S=C=NP1(N=C=S)=NP(N=C=S)(N=C=S)=NP(N=C=S)(N=C=S)=NP(N=C=S)(N=C=S)=N1` (stereo not given), the growth in [1] is 97.7%; in assay [2], 94%; in assay [3], 80.9%; in assay [4] it was 85.4%; in [5], 111%; in assay [6], 93.2%. For the same molecule, the growth was 72.2% in assay [7]; 79.2% in [8]; 89.4% in [9]; 118% in assay [10]; 113% in assay [11]; 86.4% in assay [12]. Also, the growth in [13] is 91.4%; in assay [14], 105%; in assay [15], 109%; in assay [16], 103%; in assay [17] it was 97.8%; in assay [18], 94.7%. Also, the growth in assay [19] is 94.8%; in assay [20], 93.4%.

As to `NC(CCCC(N)C(=O)c1ccccc1)C(=O)O` (stereo not given), the growth in [1] was 98.4%; in [2] it was 102%; in [3] it was 87.7%; in assay [4] it was 90.3%; in [5], 112%; in [6], 116%. For the same molecule, the growth is 64.4% in [7]; 92.8% in [8]; 102% in assay [9]; 104% in assay [10]; 105% in [11]; 98.9% in [12]. For the same molecule, the growth in assay [13] was 95.9%; in [14], 109%; in [15], 112%; in [16] it was 99.6%; in assay [17] it was 102%; in [18], 97.5%. Also, the growth in assay [19] is 82.5%; in [20] it was 102%.

Regarding `CCCC(=O)Oc1ccc(/C(=C(\C)c2ccc(OC)cc2)c2ccc(OCCN3CCCCC3)cc2)cc1`, the growth in assay [1] is 79.3%; in [2], 83.5%; in assay [3], 89.7%; in [4], 86.1%; in assay [5], 87.1%; in [6], 69%. Further, the growth is 78.9% in assay [7]; 76.8% in assay [8]; 67.1% in assay [9]; 67.6% in assay [10]; 87.1% in assay [11]; 21.9% in assay [12]. Also, the growth in assay [13] was 61.9%; in assay [14], 109%; in [15], 66.2%; in assay [16], 83.1%; in [17], 61.5%; in [18] it was 65.5%. The growth is 68.5% in [19] and 33.8% in assay [20].
